Test [1] deals with Homeodomain-interacting protein kinase 3 (Homo sapiens) (UniProt Q9H422). The note with it: at 10 µM.
Test [2] concerns the target Tyrosine-protein kinase HCK (Homo sapiens) (UniProt P08631). The following applies: at 1 µM.
Test [3] shares this target. The note with it: at 10 µM.
Test [4] shares this target. The note with it: at 1 µM. The source holds these as a separate data set.
The target is the same in test [5]. The note with it: at 10 µM. The source holds these as a separate data set.
Test [6] addresses Insulin-like growth factor 1 receptor (Homo sapiens) (UniProt P08069). The note with it: at 1 µM.
Test [7] has as its target Protein kinase C theta type (Homo sapiens) (UniProt Q04759). The following applies: at 1 µM.
For test [8] the target is unchanged. The following applies: at 10 µM.
Test [9] deals with T1, Protein kinase C iota type (Homo sapiens) (UniProt P41743).
T1 sequence (whole entry): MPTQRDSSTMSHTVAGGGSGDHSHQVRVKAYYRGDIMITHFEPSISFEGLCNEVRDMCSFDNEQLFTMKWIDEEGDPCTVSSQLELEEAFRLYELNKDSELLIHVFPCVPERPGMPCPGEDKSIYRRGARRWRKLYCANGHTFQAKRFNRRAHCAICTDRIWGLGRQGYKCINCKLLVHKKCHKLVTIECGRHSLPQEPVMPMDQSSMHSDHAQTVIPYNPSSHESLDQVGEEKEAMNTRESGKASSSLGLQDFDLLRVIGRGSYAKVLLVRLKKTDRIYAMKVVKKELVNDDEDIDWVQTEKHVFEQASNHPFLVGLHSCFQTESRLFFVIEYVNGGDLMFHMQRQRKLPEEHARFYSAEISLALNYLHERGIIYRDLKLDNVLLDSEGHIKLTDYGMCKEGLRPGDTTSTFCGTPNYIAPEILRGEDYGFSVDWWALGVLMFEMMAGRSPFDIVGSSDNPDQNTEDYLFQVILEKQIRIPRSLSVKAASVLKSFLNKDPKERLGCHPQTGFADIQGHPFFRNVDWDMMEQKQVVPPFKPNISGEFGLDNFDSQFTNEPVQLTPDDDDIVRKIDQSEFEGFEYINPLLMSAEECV
The following applies: at 1 µM.

Test [10] concerns the target T1, Protein kinase C iota type (Homo sapiens). The following applies: at 10 µM.
Test [11] addresses T2, Serine/threonine-protein kinase D1 (Homo sapiens) (UniProt Q15139).
T2 sequence (whole entry): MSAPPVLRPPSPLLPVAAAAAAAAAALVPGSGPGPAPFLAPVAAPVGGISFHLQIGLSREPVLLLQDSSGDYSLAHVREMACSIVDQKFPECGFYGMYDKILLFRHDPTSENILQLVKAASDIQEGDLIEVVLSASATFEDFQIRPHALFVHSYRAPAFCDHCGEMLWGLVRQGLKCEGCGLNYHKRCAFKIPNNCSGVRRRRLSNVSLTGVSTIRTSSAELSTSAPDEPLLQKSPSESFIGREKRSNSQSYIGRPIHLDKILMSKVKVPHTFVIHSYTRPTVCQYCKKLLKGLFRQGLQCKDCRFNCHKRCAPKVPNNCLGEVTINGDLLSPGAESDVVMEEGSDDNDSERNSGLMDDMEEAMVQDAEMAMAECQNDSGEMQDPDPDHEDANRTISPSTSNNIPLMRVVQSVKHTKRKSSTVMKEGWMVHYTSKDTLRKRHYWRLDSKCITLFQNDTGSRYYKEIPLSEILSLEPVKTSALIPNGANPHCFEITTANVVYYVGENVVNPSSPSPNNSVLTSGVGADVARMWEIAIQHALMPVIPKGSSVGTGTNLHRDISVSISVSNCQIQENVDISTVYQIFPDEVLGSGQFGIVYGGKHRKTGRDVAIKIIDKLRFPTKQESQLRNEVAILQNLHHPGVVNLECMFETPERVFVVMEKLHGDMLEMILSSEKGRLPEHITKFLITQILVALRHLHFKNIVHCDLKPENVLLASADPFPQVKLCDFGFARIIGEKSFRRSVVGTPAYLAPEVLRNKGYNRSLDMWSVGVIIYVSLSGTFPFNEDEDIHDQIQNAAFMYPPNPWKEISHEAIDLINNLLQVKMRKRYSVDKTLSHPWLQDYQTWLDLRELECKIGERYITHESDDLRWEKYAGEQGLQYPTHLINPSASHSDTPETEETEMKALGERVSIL
The following applies: at 1 µM.

For test [12], the target named is T2, Serine/threonine-protein kinase D1 (Homo sapiens). The following applies: at 10 µM.
The target of test [13] is T3, Serine/threonine-protein kinase haspin (Homo sapiens) (UniProt Q8TF76).
T3 sequence (whole entry): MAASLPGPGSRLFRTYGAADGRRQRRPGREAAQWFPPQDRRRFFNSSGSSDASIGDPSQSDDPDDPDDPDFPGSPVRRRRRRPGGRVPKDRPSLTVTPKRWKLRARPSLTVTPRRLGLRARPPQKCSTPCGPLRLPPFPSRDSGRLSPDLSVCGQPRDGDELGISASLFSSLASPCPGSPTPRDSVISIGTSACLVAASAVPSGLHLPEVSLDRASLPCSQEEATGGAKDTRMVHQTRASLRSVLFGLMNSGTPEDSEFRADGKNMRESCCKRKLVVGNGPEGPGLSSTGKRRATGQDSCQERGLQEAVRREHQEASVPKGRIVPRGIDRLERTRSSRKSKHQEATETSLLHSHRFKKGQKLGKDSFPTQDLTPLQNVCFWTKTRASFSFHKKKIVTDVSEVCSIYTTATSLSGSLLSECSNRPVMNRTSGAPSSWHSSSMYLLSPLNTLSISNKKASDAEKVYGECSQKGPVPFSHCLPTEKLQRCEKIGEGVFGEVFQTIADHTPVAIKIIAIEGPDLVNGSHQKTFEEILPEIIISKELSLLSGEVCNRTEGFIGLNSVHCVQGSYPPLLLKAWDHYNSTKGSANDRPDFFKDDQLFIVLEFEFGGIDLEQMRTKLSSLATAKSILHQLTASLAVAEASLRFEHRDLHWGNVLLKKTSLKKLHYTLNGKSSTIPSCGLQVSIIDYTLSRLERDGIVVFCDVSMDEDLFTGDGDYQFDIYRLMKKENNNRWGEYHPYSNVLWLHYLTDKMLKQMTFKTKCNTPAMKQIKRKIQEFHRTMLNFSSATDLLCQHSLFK
The note with it: at 1 µM.

Test [14] deals with T3, Serine/threonine-protein kinase haspin (Homo sapiens). The following applies: at 10 µM.
In test [15] the target is Insulin-like growth factor 1 receptor (Homo sapiens) (UniProt P08069). The following applies: at 10 µM.
Chain of Insulin-like growth factor 1 receptor (Homo sapiens) (P08069 31-736 limits assumed): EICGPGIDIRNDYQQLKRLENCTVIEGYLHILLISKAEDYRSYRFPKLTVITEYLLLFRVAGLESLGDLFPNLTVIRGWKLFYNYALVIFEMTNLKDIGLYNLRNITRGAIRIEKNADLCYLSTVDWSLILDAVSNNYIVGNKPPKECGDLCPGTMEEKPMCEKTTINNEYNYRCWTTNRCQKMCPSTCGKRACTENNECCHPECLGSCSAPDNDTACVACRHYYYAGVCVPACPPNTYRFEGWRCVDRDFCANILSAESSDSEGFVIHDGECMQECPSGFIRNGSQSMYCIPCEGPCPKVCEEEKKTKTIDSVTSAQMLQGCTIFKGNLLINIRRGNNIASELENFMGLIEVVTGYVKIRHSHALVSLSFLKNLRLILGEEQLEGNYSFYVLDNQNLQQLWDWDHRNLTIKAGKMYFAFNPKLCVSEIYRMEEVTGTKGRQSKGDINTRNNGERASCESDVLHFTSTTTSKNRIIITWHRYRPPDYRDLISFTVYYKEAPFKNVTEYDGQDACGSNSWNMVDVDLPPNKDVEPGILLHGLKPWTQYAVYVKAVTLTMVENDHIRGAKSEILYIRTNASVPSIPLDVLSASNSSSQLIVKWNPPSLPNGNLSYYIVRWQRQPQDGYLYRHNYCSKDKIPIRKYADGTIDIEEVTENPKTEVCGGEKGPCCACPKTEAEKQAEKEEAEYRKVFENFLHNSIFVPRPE
Chain of Insulin-like growth factor 1 receptor (Homo sapiens) (P08069 741-1367 limits assumed): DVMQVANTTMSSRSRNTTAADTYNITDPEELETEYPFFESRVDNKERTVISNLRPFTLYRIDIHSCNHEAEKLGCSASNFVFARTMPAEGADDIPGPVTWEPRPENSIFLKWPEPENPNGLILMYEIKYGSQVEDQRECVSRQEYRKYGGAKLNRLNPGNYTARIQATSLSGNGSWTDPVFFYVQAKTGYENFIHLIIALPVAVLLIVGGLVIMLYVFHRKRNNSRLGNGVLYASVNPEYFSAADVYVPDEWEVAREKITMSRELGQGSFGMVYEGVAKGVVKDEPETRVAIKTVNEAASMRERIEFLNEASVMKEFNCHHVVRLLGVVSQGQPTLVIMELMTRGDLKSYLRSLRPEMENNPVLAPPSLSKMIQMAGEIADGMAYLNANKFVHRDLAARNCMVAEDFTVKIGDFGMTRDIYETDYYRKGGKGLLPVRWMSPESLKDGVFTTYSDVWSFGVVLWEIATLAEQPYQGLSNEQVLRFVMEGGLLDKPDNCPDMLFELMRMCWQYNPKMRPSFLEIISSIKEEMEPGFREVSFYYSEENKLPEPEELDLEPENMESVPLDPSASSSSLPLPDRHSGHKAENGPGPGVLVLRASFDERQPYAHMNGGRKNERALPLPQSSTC
Test [16] concerns the target T4, Protein kinase C zeta type (Homo sapiens) (UniProt Q05513).
T4 sequence (whole entry): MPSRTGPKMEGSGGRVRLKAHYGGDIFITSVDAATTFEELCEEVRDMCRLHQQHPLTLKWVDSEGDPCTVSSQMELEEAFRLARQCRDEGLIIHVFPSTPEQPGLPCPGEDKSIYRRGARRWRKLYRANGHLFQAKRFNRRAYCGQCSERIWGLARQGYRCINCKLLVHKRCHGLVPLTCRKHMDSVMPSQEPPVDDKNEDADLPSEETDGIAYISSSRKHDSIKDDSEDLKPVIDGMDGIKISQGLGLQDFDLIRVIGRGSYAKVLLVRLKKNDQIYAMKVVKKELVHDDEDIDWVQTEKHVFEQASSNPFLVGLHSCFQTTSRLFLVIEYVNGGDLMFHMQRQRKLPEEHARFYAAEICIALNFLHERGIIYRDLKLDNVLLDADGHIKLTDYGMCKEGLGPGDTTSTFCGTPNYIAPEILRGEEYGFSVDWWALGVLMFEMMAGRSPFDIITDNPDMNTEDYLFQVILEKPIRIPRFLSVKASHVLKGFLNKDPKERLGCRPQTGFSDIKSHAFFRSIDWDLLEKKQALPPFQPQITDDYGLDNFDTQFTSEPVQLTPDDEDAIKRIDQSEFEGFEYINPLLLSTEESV
The following applies: at 10 µM.

The target of test [17] is Protein kinase C eta type (Homo sapiens) (UniProt P24723). The note with it: at 1 µM.
Chain of Protein kinase C eta type (Homo sapiens) (P24723 whole entry): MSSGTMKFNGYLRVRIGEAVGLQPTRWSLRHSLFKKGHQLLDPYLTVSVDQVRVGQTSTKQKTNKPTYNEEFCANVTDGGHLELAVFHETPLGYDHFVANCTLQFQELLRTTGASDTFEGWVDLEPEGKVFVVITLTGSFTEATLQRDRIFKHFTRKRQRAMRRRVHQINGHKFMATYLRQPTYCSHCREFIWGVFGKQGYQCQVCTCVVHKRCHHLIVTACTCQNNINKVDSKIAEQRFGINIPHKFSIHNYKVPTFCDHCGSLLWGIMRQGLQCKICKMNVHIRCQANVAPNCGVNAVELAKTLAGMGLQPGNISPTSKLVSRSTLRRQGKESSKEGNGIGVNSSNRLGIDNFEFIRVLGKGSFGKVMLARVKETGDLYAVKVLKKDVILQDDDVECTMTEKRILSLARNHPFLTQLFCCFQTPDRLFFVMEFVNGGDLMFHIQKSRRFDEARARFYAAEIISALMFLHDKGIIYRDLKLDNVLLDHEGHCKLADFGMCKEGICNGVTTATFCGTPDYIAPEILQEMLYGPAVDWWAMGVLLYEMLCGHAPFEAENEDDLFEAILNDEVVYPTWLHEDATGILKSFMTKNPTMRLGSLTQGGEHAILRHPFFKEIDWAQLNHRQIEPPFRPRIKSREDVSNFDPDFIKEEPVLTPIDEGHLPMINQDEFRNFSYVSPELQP
Test [18] shares this target. The following applies: at 10 µM.
The target in test [19] is T5, Serine/threonine-protein kinase D2 (Homo sapiens) (UniProt Q9BZL6).
T5 sequence (whole entry): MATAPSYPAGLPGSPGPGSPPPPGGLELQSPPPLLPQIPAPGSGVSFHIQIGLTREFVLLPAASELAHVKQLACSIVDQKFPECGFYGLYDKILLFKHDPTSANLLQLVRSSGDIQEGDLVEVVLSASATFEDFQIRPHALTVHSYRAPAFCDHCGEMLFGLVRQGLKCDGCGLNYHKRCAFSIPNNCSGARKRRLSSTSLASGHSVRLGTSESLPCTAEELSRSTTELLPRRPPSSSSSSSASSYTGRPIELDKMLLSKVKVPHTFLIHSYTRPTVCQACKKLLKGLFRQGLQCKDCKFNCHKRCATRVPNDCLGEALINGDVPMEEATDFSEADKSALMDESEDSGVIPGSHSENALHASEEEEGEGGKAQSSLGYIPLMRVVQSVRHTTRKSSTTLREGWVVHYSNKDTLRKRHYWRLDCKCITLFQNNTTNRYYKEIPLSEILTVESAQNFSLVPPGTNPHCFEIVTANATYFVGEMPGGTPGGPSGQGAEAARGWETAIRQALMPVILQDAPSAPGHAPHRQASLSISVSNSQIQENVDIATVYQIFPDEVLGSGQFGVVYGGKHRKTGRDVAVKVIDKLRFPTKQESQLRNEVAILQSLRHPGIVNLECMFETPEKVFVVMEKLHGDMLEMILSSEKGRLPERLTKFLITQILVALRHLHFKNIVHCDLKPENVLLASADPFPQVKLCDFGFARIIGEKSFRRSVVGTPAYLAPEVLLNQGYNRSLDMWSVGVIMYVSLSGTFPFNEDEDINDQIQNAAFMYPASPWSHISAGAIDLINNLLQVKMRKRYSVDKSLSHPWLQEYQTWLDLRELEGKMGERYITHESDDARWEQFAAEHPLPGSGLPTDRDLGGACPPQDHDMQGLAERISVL
The note with it: at 1 µM.

For test [20], the target named is T5, Serine/threonine-protein kinase D2 (Homo sapiens). The note with it: at 10 µM.

What is called residual activity is the signal under treatment as a percentage of the control signal.

Chain of Tyrosine-protein kinase HCK (Homo sapiens) (P08631 2-526 limits assumed): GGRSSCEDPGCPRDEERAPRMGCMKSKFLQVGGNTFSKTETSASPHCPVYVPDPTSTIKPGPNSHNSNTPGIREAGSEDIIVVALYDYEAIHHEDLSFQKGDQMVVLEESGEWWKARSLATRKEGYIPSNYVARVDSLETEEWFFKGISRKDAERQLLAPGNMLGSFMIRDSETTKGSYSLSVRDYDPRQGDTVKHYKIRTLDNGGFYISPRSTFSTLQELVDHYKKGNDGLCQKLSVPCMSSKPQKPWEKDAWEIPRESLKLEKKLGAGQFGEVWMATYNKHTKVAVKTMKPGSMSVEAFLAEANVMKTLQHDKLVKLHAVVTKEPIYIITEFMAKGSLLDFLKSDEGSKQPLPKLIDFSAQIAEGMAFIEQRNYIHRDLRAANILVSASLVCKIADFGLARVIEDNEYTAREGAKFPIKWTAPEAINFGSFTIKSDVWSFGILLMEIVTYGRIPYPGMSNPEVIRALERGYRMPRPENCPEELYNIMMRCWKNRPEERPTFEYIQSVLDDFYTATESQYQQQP
Chain of Protein kinase C theta type (Homo sapiens) (Q04759 whole entry, looked up): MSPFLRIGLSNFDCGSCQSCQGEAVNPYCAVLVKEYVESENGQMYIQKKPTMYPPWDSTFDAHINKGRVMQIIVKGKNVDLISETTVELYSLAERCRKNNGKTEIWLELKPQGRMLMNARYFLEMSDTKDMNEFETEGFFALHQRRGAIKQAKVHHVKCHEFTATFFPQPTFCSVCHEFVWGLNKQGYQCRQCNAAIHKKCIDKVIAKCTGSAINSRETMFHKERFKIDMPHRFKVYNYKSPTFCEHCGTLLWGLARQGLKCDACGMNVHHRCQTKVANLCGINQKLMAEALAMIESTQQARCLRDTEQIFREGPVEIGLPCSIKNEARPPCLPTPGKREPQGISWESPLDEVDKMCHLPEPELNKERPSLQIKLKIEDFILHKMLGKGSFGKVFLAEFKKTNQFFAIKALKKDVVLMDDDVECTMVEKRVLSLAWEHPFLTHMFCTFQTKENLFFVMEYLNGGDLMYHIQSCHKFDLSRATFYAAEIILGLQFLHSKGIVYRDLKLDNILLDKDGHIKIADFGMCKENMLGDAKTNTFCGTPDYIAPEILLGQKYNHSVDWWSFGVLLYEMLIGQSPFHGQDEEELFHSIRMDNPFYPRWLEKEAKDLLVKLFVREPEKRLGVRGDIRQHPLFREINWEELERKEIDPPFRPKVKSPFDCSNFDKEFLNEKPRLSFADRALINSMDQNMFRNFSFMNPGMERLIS
Chain of Homeodomain-interacting protein kinase 3 (Homo sapiens) (Q9H422 whole entry, looked up): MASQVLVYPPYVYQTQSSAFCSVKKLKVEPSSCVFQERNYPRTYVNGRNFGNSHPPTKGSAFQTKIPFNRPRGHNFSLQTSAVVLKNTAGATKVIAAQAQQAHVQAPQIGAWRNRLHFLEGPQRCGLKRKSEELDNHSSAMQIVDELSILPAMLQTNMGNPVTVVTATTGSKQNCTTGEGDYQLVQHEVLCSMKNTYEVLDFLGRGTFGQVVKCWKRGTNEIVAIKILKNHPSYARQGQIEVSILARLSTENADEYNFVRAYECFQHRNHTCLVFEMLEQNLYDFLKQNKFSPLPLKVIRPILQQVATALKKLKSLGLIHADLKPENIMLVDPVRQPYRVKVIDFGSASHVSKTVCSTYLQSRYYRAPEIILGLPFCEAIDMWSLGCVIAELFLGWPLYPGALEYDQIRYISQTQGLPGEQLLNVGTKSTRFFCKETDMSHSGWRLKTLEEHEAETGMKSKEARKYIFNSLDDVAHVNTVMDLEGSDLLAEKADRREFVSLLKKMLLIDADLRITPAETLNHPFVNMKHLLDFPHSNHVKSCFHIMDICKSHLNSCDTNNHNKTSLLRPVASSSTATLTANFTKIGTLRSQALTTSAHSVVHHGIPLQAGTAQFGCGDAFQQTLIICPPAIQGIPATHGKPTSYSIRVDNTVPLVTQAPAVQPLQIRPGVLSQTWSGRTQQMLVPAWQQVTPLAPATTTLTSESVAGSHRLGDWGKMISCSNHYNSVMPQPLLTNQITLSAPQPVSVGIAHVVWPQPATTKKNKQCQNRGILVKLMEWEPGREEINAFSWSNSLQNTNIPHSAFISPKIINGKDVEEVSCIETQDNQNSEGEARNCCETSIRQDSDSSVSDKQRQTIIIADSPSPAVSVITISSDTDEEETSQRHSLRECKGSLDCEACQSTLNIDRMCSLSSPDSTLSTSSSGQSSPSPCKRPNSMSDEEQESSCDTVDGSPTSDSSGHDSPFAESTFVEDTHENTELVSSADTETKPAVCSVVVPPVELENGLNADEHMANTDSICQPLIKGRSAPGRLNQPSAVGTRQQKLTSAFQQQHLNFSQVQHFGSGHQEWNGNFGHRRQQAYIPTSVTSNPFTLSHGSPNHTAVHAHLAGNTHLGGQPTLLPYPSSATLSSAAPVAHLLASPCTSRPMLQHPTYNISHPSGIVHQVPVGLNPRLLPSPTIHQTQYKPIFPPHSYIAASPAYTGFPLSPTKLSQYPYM

As for `COc1ccc(Cl)cc1NC(=O)Nc1cc(C)nc2ccccc12`, the residual activity in test [1] came out at 98%; in test [2] it was 93%; in test [3] it was 53%; in [4], 100%; in [5], 98%; in test [6] it was 147%. Also, the residual activity is 89% in test [7]; 92% in test [8]; 88% (inactive) in test [9]; 86% in test [10]; 95% in test [11]; 87% in test [12].
On to `c1ccc(-c2cnc(Nc3ccc(OCCN4CCCC4)cc3)s2)cc1`, for which the residual activity in test [1] came to 31%; in test [13], 77%; in [14], 51%; in test [2], 57%; in test [3], 24%; in [4] it was 71%. In addition, the residual activity in test [5] is 11%; in [6] it was 119%; in test [15] it was 108%; in [16], 109%; in test [7], 115%; in test [8] it was 102%.
For the compound `Nc1ncnc2c1cnn2-c1ccccc1`, the residual activity in test [1] was found to be 94%; in test [14], 83%; in test [2] it was 83%; in [3], 68%; in test [4], 96%; in test [5] it was 85%. The residual activity was 140% in test [6]; 129% in test [15]; 102% in [17]; 76% in test [18]; 102% (inactive) in [9]; 98% in test [10]. Besides, in test [11], the residual activity was found to be 92%.
Regarding `O=c1cc(N2CCOCC2)oc2c1ccc1ccccc12`, the residual activity was found to be 21% in test [1]; 74% in test [13]; 26% in [14]; 85% in [2]; 77% in test [3]; 101% in test [4]. The residual activity in [5] turned out to be 110%; in [16], 91%; in [17], 94%; in test [18], 79%; in test [7], 94%; in test [8], 105%. Besides, the residual activity is 85% (inactive) in test [9]; 97% in test [10]; 77% in [11]; 79% in test [12]; 100% in test [19]; 94% in test [20].
